# Source: PubChem BioAssay AID1813 (Broad Institute, 2009)
# The campaign covered roughly 300,000 compounds. About 2,500 (0.83%) were called active. No stated cut-off is given here; in the data, active means inhibition above about 60%; inconclusive means no clear call, values can overlap the other calls; inactive means below that. The list comes from a sample in which actives are over-represented; it also holds similar structures and randomly drawn compounds.
# Assay: MLPCN primary screen, SNCA 5' untranslated region (AID 1813);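 further: H4 neuroglioblastoma cells stably carrying SNCA 5'UTR luciferase fusion; 0% = DMSO wells and 100% = positive control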
# Settings: alpha-synuclein 5'UTR reporter, inhibitor activity; hits give high values; tested at 7.5 µM
row,Structure (SMILES),inhibition
1,Cc1ccc(C2CC(=O)NC(SCC(=O)OCc3ccccc3)=C2C#N)o1 (stereo not drawn),-11.5% (inactive)
2,NC(=O)C1CCN(Cc2nc3c(Br)cc(Br)cc3c(=O)[nH]2)CC1,31.8% (inactive)
3,Oc1ccc(Br)cc1/C=N/Nc1ccccn1,66.4% (active)
4,O=C(COC(=O)c1ccc(NS(=O)(=O)c2cccs2)cc1O)Nc1ccc(F)cc1,7.94% (inactive)
5,Clc1ccc(-c2ncc3ccccn23)c(Cl)c1,-17.4% (inactive)
6,Cc1cc(NC(=O)CN2CCCC(C)C2)n(-c2nc3ccccc3s2)n1 (stereo not drawn),27.7% (inactive)
7,CC(C)C(NS(=O)(=O)c1cccs1)C(=O)Nc1nc(C(C)(C)C)cs1 (stereo not drawn),24.5% (inactive)
8,O=C(CN1CCOCC1)Nc1cccc([N+](=O)[O-])c1,1.99% (inactive)
9,COc1ccc(-c2cc(=O)oc3cc(OCC(=O)N[C@@H](Cc4c[nH]c5ccccc45)C(=O)O)ccc23)cc1,9.25% (inactive)
10,CCN(CC)S(=O)(=O)c1ccc(-c2cn3ccc(C)cc3n2)cc1,-169% (inactive)
11,COc1ccccc1C(=O)NNC(=O)CCN1C(=O)/C(=C\c2ccccc2)SC1=S,8.03% (inactive)
12,Cc1nc2c(c(C)nn2-c2ccccc2)c(C)c1C,-0.524% (inactive)
13,Cc1cccc(-[n+]2c(-c3cccc(Br)c3)[nH]c3nc4ccccc4nc32)c1,73.9% (active)
14,Cc1ccc(CSCCNC(=O)CN(c2ccc(F)cc2)S(C)(=O)=O)cc1,14.7% (inactive)
15,O=C(CN1CCN(c2ncccn2)CC1)Nc1ccccc1C(F)(F)F,-6.88% (inactive)
16,Cc1csc(NC(=O)c2ccc(C)s2)n1,-174% (inactive)
17,O=[N+]([O-])/C=C/c1ccc2c(ccn2Cc2ccccc2)c1,84.5% (active)
18,Nc1ccc2nn(-c3ccc(Cl)cc3)nc2c1,-27.3% (inactive)
19,Cc1nnc(N/N=C/C2CC=CCC2)[nH]c1=O (stereo not drawn),-14.7% (inactive)
20,CCCC1=Nc2cc(C(=O)NCCN3CCCC3)ccc2Sc2ccccc21,-14.6% (inactive)
21,O=C(CN1C(=O)C2C3C=CC(C3)C2C1=O)NCCc1ccccc1Cl (stereo not drawn),-1.36% (inactive)
22,CCOc1cc(N2CCOCC2)c(OCC)cc1NC(=O)COc1cccc2cccnc12,88.8% (active)
23,COC(=O)Cc1csc(Nc2c(C)n(C)n(-c3ccccc3)c2=O)n1,14.1% (inactive)
24,CCOC(=O)N1CCN(C(=O)c2ccccc2SCC(=O)NCC2CCCCC2)CC1,-17.7% (inactive)
25,Cc1ccc(SCc2c(C(=O)N/N=C/c3cccnc3)nnn2-c2nonc2N)cc1,-2.9% (inactive)
26,CCc1nc2ccccc2c(C(=O)OC2CCCCC2=O)c1C (stereo not drawn),8.85% (inactive)
27,O=C(Cc1ccc(-n2c(=O)c3sccc3n(Cc3ccc(F)cc3)c2=O)cc1)NCc1ccco1,11.3% (inactive)

row,Structure (SMILES),inhibition
1,COc1ccc(N2CCN(C(=O)[C@@H](NC(=O)c3cc(OC)cc(OC)c3)C(C)C)CC2)cc1,5.14% (inactive)
2,NC(=O)CCC(NS(=O)(=O)c1ccc(Cl)cc1)C(=O)NCc1ccccc1Cl (stereo not drawn),-12.6% (inactive)
3,COc1ccc(-c2nn(C)c(=O)c3ccccc23)cc1CNC(=O)C1CCCCC1,-1.05% (inactive)
4,CC(C)CCn1c(=O)c2c(nc3n2CCCN3Cc2ccccc2)n(C)c1=O,23.1% (inactive)
5,C=CCNC(=S)NNc1ncnc2sc3c(c12)CC(C)(C)OC3,5.75% (inactive)
6,COc1cccc(/C=N/NC(=O)c2[nH]nc3c2CCc2ccccc2-3)c1O,76.4% (active)
7,Cc1cc(C)n(-c2ccc(C(=O)O)cc2[N+](=O)[O-])n1,-5.9% (inactive)
8,CCCc1nc(N2CCN(C)CC2)c2sc(=S)n(-c3ccccc3)c2n1,2.12% (inactive)
9,CCOC(=O)c1c(C)[nH]c2c1-c1ccccc1C(=O)C2=O,99.5% (active)
10,CN(C)c1nc(N)nc(CSc2nnnn2-c2cccc3ccccc23)n1,68.9% (active)
11,O=C(C[n+]1ccc2c(c1)nnn2-c1ccccc1)c1ccc(Cl)cc1,9.87% (inactive)
12,Cc1cc(C(=O)CCl)c(C)n1CC1COc2ccccc2O1 (stereo not drawn),21.1% (inactive)
13,O=S(=O)(c1ccc(F)cc1)N1CCN(C(=S)NC2CCCC2)CC1,4.9% (inactive)
14,CCOc1cc(/C=N/NC(=O)CN2CCCCC2)ccc1O,1.96% (inactive)
15,C/C(=N\NC(=O)CC(C)C)c1c(C(F)(F)F)[nH]n(-c2nc3ccccc3s2)c1=O,-51.5% (inactive)
16,CCOc1cc(NC(=O)c2ccccc2C(=O)O)c(OCC)cc1NC(=O)c1ccccc1F,11.7% (inactive)
17,O=C1[C@H]2[C@@H](c3ccc(F)cc3)N3C(=O)N(c4ccc(C(F)(F)F)cc4)C(=O)[C@@]3(Cc3ccccc3)[C@H]2C(=O)N1C1CCCCC1,-4.59% (inactive)
18,Cc1ccc(-c2cc(=O)c3ccc(Cl)cc3[nH]2)cc1,-19.2% (inactive)
19,CCCc1cc(=O)[nH]c(SCC(=O)c2c(N)n(CC(C)C)c(=O)n(C)c2=O)n1,88.3% (active)
20,O=C(NN1C(=O)C2C(C1=O)C1C=CC2C12CC2)c1ccccc1Cl (stereo not drawn),12.2% (inactive)
21,CCCCCc1ccc(-c2ccc(OCC)cc2)nc1,79.7% (active)
22,CCCCCn1c(=O)c(C(=O)OCC)c(Cl)c2ccccc21,92.6% (active)
23,O=C(N[C@@H](Cc1ccccc1)C(=O)OCc1ccccc1)c1nc[nH]c1C(=O)NC1CCNCC1,-8.61% (inactive)
24,CCN(C(=O)c1cc([N+](=O)[O-])ccc1NCc1cccnc1)c1ccccc1,14.1% (inactive)
25,Cc1cn(C2C=CC(CO)O2)c(=O)[nH]c1=O (stereo not drawn),-0.0254% (inactive)
26,Cc1ccc(S(=O)(=O)CCC(=O)Nc2nnc(CC(C)C)s2)cc1,-17% (inactive)
